Measured values published in PubChem BioAssay (EPA / NIEHS).
Inconclusive results are not listed. Active and inactive are the calls of the source. The calls were made as follows, unless noted: active = hit-call score of the fitted dose curve at least 0.9, where 1 is the maximum; inconclusive = response in the unintended direction; inactive = score below 0.9.

Key:
[1] = TOX21_p53_BLA_p2_viability: Viability Assessment in the Tox21 HCT-116 p53 Agonism Beta-lactamase Assay, Phase 2 (AID 2283591);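 also: compound exposure lasted 16 h at 37 °C; actives lower the ATP signal meaning cytotoxicity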
Summary of the method: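 HCT116 p53-bla cells, 4000/well, dosed after 5 h plating (217-fold dilution of DMSO stocks) and incubated 16 h at 37C. Viability taken as cellular ATP by CellTiter-Glo luminescence after 30 min RT; signal loss marks cytotoxicity.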

[2] = target: Cellular tumor antigen p53 (Homo sapiens) (UniProt P04637); test: TOX21_p53_BLA_p2_ratio: Tox21 HCT-116 p53 Agonism Beta-lactamase Assay, Ratio, Phase 2 (AID 2283592)
Sequence of Cellular tumor antigen p53 (Homo sapiens) (P04637 whole entry, looked up): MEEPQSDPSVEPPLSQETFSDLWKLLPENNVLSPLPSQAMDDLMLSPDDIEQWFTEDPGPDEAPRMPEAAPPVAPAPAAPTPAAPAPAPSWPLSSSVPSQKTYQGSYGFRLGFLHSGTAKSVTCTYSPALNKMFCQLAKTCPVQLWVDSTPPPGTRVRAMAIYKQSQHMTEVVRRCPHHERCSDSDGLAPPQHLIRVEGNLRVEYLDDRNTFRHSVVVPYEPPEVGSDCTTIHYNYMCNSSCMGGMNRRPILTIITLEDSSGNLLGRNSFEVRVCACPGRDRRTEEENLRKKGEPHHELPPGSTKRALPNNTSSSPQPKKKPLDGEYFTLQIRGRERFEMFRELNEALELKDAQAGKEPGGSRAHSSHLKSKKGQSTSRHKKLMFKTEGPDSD
Summary of the method: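 DMSO-normalized, positive-direction endpoint derived from the 460 nm/530 nm FRET ratio in HCT116 p53 beta-lactamase reporter cells exposed 16 h at 37C and loaded with CCF4-AM for 2 h.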

[3] = target: Cellular tumor antigen p53 (Homo sapiens) (UniProt P04637); test: TOX21_p53_BLA_p3_ratio: Tox21 HCT-116 p53 Agonism Beta-lactamase Assay, Ratio, Phase 3 (AID 2283596)
Summary of the method: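 Cells were seeded at 4000/well, rested 5 h at 37C, then dosed with DMSO compound solutions (217-fold dilution) for 16 h. CCF4-AM substrate was loaded for 2 h at room temperature, and the 460/530 nm emission ratio was fitted for gain of signal versus DMSO.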

[4] = TOX21_p53_BLA_p5_viability: Viability Assessment in the Tox21 HCT-116 p53 Agonism Beta-lactamase Assay, Phase 5 (AID 2283600)
Summary of the method: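 Here cell health was gauged by ATP levels in wells holding 4000 cells, each treated 16 h with DMSO-delivered compounds at 217-fold dilution; reduced luminescence marked toxicity.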

[5] = target: Cellular tumor antigen p53 (Homo sapiens) (UniProt P04637); test: TOX21_p53_BLA_p4_ratio: Tox21 HCT-116 p53 Agonism Beta-lactamase Assay, Ratio, Phase 4 (AID 2283601)
Summary of the method: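 HCT-116 p53 beta-lactamase reporter cells (4000/well) preincubated 5 h, then compound (217-fold dilution of DMSO stock) for 16 h at 37C. CCF4-AM substrate added 2 h at room temperature; 460/530 nm emission ratio fitted upward versus DMSO.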

[6] = target: Cellular tumor antigen p53 (Homo sapiens) (UniProt P04637); test: TOX21_p53_BLA_p5_ratio: Tox21 HCT-116 p53 Agonism Beta-lactamase Assay, Ratio, Phase 5 (AID 2283599)
Summary of the method: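 HCT-116 p53-bla cells (4000/well) plated 5 h, dosed with compound (217-fold DMSO dilution) for 16 h at 37 C; CCF4-AM substrate 2 h at room temperature. Activity is the 460/530 nm emission ratio (405 nm excitation), fitted in gain-of-signal direction versus DMSO.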

[7] = tested on: Brachyury (BRA) Protein Expression, Deisenroth Lab, TBXT (gene 6862); test: CCTE_Deisenroth_DEVTOX-GLR_legacy_Bra: (Legacy) CCTE's DevTox GLR-Endo Assay Evaluation of Brachyury (BRA) Protein Expression, Deisenroth Lab (AID 2284329; active = hit-call score of the fitted dose curve at least 0.9, where 1 is the maximum; inactive = score below 0.9)
Summary of the method: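 Readout: percent Bra+ cells by high-content fluorescence imaging, Bra+ meaning mean intensity 5x BMAD over pluripotent control median. RUES2-GLR cells dosed twice over 48 h differentiation; DMSO-control median subtracted before concentration-response fitting.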

[8] = CCTE_Deisenroth_DEVTOX-GLR_legacy_CellCount: (Legacy) Viability Assessment in CCTE's DevTox GLR-Endo Assay, Deisenroth Lab (AID 2284331; active = hit-call score of the fitted dose curve at least 0.9, where 1 is the maximum; inactive = score below 0.9); settings: actives raise or lower the signal
Summary of the method: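 Human pluripotent RUES2-GLR cells differentiated 48 h with two 24-h-interval exposures, 10-point 1 nM–200 uM series, 0.2% DMSO. Fixed nuclei counted by high-content imaging (5 fields/well); bidirectional fit vs DMSO, n≥4.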

[9] = tested on: SRY-box transcription factor 17 (SOX17) Protein Expression, Deisenroth Lab, SOX17 (gene 64321); test: CCTE_Deisenroth_DEVTOX-GLR_legacy_Sox17: (Legacy) CCTE's DevTox GLR-Endo Assay Evaluation of SRY-box transcription factor 17 (SOX17) Protein Expression, Deisenroth Lab (AID 2284341; active = hit-call score of the fitted dose curve at least 0.9, where 1 is the maximum; inactive = score below 0.9); settings: actives raise or lower the signal
Summary of the method: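 RUES2-GLR human pluripotent cells differentiated toward endoderm for 48 h, dosed twice at 24 h intervals (1 nM–200 uM, 10 points). Imaging gives % SOX17+ cells (intensity >5x BMAD above pluripotent control median); bidirectional fit versus 0.2% DMSO.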

[10] = tested on: SRY-box transcription factor 2 (SOX2) Protein Expression, Deisenroth Lab, SOX2 (gene 6657); test: CCTE_Deisenroth_DEVTOX-GLR_legacy_Sox2: (Legacy) CCTE's DevTox GLR-Endo Assay Evaluation of SRY-box transcription factor 2 (SOX2) Protein Expression, Deisenroth Lab (AID 2284346; active = hit-call score of the fitted dose curve at least 0.9, where 1 is the maximum; inactive = score below 0.9)
Summary of the method: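 Read-out: fraction of Sox2+ cells by high-content fluorescence imaging of fixed RUES2-GLR cells after 48 h differentiation with two 24 h-spaced exposures. Positivity cutoff 5x BMAD above endoderm control median; 0.2% DMSO median subtracted.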

[11] = tested on: SRY-box transcription factor 17 (SOX17) Protein Expression, Deisenroth Lab, SOX17 (gene 64321); test: CCTE_Deisenroth_DEVTOX-GLR_Endo_SOX17: CCTE's DevTox GLR-Endo Assay Evaluation of SRY-box transcription factor 17 (SOX17) Protein Expression, Deisenroth Lab (AID 2284413; active = hit-call score of the fitted dose curve at least 0.9, where 1 is the maximum; inactive = score below 0.9)
Summary of the method: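 Human RUES2-GLR cells carrying an inducible fluorescent reporter are differentiated in defined media for 48 h and dosed twice, 24 h apart. After fixation and nuclear staining, imaging yields SOX17+ cell percentage relative to 0.2% DMSO-treated differentiated cells.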

[12] = tested on: Brachyury (BRA) Protein Expression, TBXT (gene 6862); test: CCTE_Deisenroth_DEVTOX-GLR_Endo_BRA: CCTE's DevTox GLR-Endo Assay Evaluation of Brachyury (BRA) Protein Expression, Deisenroth Lab (AID 2284417; active = hit-call score of the fitted dose curve at least 0.9, where 1 is the maximum; inactive = score below 0.9)
Summary of the method: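 RUES2-GLR pluripotent cells differentiated 48 h with two chemical exposures 24 h apart, 10-point range 1 nM - 200 uM. Percentage of BRA+ cells per total count by high-content imaging, minus 0.2% DMSO control.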

[13] = CCTE_Deisenroth_DEVTOX-GLR_Endo_CellCount: Viability Assessment in CCTE's DevTox GLR-Endo Assay, Deisenroth Lab (AID 2284420; active = hit-call score of the fitted dose curve at least 0.9, where 1 is the maximum; inactive = score below 0.9)
Summary of the method: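 Measured 48 h after dosing: fluorescent nuclei counted by imaging in human RUES2-GLR cells under defined differentiation media, tested at 1 nM - 200 uM. Values are percent cell-count change relative to 0.2% DMSO.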

[14] = tested on: SRY-box transcription factor 2 (SOX2) Protein Expression, Deisenroth Lab, SOX2 (gene 6657); test: CCTE_Deisenroth_DEVTOX-GLR_Pluri_SOX2: CCTE's DevTox GLR-Pluri Assay Evaluation of SRY-box transcription factor 2 (SOX2) Protein Expression, Deisenroth Lab (AID 2284428; active = hit-call score of the fitted dose curve at least 0.9, where 1 is the maximum; inactive = score below 0.9)
Summary of the method: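 Percent SOX2+ RUES2-GLR cells, determined by fluorescence microscopy after 48 h and two 24-h-interval chemical exposures spanning 1 nM–200 uM, served as the endpoint. Values are expressed relative to 0.2% DMSO; total cell counts assessed viability.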

[15] = tested on: Brachyury (BRA) Protein Expression, Deisenroth Lab, TBXT (gene 6862); test: CCTE_Deisenroth_DEVTOX-GLR_Pluri_BRA: CCTE's DevTox GLR-Pluri Assay Evaluation of Brachyury (BRA) Protein Expression, Deisenroth Lab (AID 2284429)
Summary of the method: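 RUES2-GLR reporter line; 48 h mesoderm differentiation; two exposures, 24 h apart; 1 nM - 200 uM, 10 points; nuclear stain, high-content imaging, 5 fields/well; endpoint = %BRA+ cells of total count minus 0.2% DMSO; n=4.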

[16] = CCTE_Deisenroth_DEVTOX-GLR_Pluri_CellCount: Viability Assessment in CCTE's DevTox GLR-Pluri Assay Evaluation of Total Cell Counts, Deisenroth Lab (AID 2284430; active = hit-call score of the fitted dose curve at least 0.9, where 1 is the maximum; inactive = score below 0.9)
Summary of the method: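 Cytotoxicity readout: fluorescent nuclei counts by high-content imaging, expressed as percent change relative to 0.2% DMSO. Human RUES2-GLR pluripotent line differentiated 48 h, dosed twice at 24-h intervals across 1 nM - 200 uM (10 points).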

[17] = TOX21_p53_BLA_p4_viability: Viability Assessment in the Tox21 HCT-116 p53 Agonism Beta-lactamase Assay, Phase 4 (AID 2283597);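 also: hits lower the luminescence signal meaning cytotoxicity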
Summary of the method: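 In this multiplexed secondary endpoint, HCT116 cells (4000 per well, compound at 5 h, 16 h treatment) received CellTiter-Glo after the beta-lactamase read. Luminescence after 30 min RT reflects ATP, and falling signal marks cytotoxicity.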

Measured: AC50

Oc1ccc(O)c2c(O)cccc12
inactive: [1] | [2] | [3] | [4] | [5]

c1ccc2c(c1)OCC(CN1CCCCC1)O2 (stereo not drawn)
inactive: [1] | [2] | [3] | [6] | [5]

O=C(Cn1ccnc1[N+](=O)[O-])NCc1ccccc1
inactive: [1] | [2] | [3] | [4] | [5]

Cc1cccc([N+](=O)[O-])c1C(=O)O
inactive: [1] | [2] | [3] | [6] | [5]

Nc1cccc2c1CN(C1CCC(=O)NC1=O)C2=O (stereo not drawn)
inactive: [1] | [2] | [3] | [5] | [7] | [10] | [15] | [16]
active: [8] 132 nM | [9] 328 nM | [11] 293 nM | [12] 5.03 nM | [13] 132 nM | [14] 28.7 nM

CO/N=C(\C(=O)N[C@@H]1C(=O)N2C(C(=O)[O-])=C(C[n+]3cccc4c3CCC4)CS[C@H]12)c1csc(N)n1
inactive: [1] | [2] | [3] | [4] | [5]

O=S(=O)(O)CCN1CCN(CCO)CC1
inactive: [1] | [2] | [3] | [4] | [5]

N[C@@H](C(=O)N[C@@H]1C(=O)N2C(C(=O)O)=C(Cl)CS[C@H]12)c1ccccc1
inactive: [1] | [2] | [3] | [4] | [5]

CN(CC1(C)CCCO1)S(=O)(=O)c1ccc(Cl)c(S(N)(=O)=O)c1 (stereo not drawn)
inactive: [1] | [2] | [3] | [4] | [5]

CCC(C)O (stereo not drawn)
inactive: [1] | [2] | [3] | [4]

NC(CS)C(=O)O (stereo not drawn)
inactive: [1] | [2] | [3] | [5]

O=C(NC(Cc1cc(=O)[nH]c2ccccc12)C(=O)O)c1ccc(Cl)cc1 (stereo not drawn)
inactive: [1] | [2] | [3] | [5]

Nc1ccc(S(=O)(=O)Nc2ccnn2-c2ccccc2)cc1
inactive: [1] | [2] | [3] | [5]

CC1(C)C2CC[C@]3(C)[C@H](C(=O)C=C4[C@@H]5C[C@@](C)(C(=O)O)CC[C@]5(C)CC[C@]43C)[C@@]2(C)CC[C@@H]1O[C@H]1O[C@H](C(=O)O)[C@@H](O)[C@H](O)[C@H]1O[C@@H]1O[C@H](C(=O)O)[C@@H](O)[C@H](O)[C@H]1O (stereo partly drawn)
inactive: [1] | [2] | [17]

CC(C)(C)C1(CCc2ccc(Cl)cc2)CO1 (stereo not drawn)
inactive: [1] | [2] | [17] | [6] | [4]
